Among all 320,000 compounds or so, about 7,600 (2.4%) were called active. Entries that show only a call come without a potency. Roughly 3% stayed inconclusive and do not appear here. Calls come from the whole dose curve; as a rule, active = well fitted activation curve with a large enough effect; inconclusive = small, poorly fitted or top-dose-only effect; inactive = no such curve, though single readings can be large or run the other way. This excerpt belongs to a sample that is enriched for actives.
test: qHTS Assay for NPC1 Promoter Activators; conditions: Huh7 NPC1 promoter luciferase reporter, 24 h; series mostly up to 9.22 µM; note: nearly all actives have a fitted effect of over 60% in size;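 for activation: reporter is driven by a mutant NPC1 promoter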
Procedure, shortened: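 Cells: Huh7 expressing luciferase under the NPC1 promoter, 1500/well. Seeded 2 h, compound added, incubated 24 h at 37 °C. Luciferase reagent, 10 min ambient, then luminescence.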
Potency is the fitted concentration of half-maximal effect.

Row | Compound | Potency
1 | CCOC(=O)c1c(NC(=O)/C=C/c2ccco2)sc(C)c1C | inactive
2 | Cc1nnc2n1N=C(c1ccccc1)CS2 | inactive
3 | Cc1nc(COc2cccc(Cl)c2)sc1C(=O)/C=C/N(C)C | inactive
4 | O=C(Nc1cc(C(F)(F)F)ccc1Cl)c1cc2nc3c(c(C(F)(F)F)n2n1)CCCC3 | 3160 nM (active)
5 | O=S(=O)(Nc1ccc(-n2cnnn2)cc1)c1ccc(Cl)cc1 | inactive
6 | O=C(Nc1cccc(F)c1)NC1CCCCCCC1 | 2510 nM (active)
7 | O=C(Nc1ccccc1)c1cc2ccccc2[nH]1 | 3980 nM (active)
8 | O=C(CCN1c2ccccc2Sc2ccccc21)Nc1ccccc1 | inactive
9 | Cc1ccc(F)cc1S(=O)(=O)Nc1cccc(C(=O)N2CCCC(C(N)=O)C2)c1 (stereo not given) | inactive
10 | O=C(Nc1ccon1)c1nc[nH]c1C(=O)NCc1ccccc1 | inactive
11 | COc1ccc([C@H]2CC(=O)C=C(/C=C/c3ccccc3)C2)cc1 | inactive
12 | COc1ccccc1C(=O)NC(CCSC)C(=O)N1CCN(C(C)=O)CC1 (stereo not given) | inactive
13 | Cc1c(NC(=O)Nc2ccccc2)cccc1[N+](=O)[O-] | inactive
14 | CN(CC(=O)Nc1ccc(F)c(F)c1F)C(=O)Cn1cnc2c1c(=O)n(C)c(=O)n2C | inactive
15 | CCN1/C(=C/C(=S)Nc2ccccc2)Sc2ccccc21 | 3980 nM (active)
16 | C(=N/Nc1cc(N2CCOCC2)nc(N2CCOCC2)n1)/c1ccccc1 | inactive
17 | Cc1ccc(Nc2nnc(SCC(=O)c3cc4ccccc4o3)s2)cc1C | inactive
18 | COC(=O)c1ccc(-c2c(-c3ccccc3)ncc3cc(OC)c(OC)cc23)cc1 | inactive
19 | COCCn1c(C)cc(C(=O)COC(=O)CNC(=O)c2ccco2)c1C | inactive
20 | CCOC(=O)N1CCN(S(=O)(=O)c2ccc3c(c2)C(C)C(=O)N3)CC1 (stereo not given) | inactive
21 | C(=N\n1cnnc1)/c1cccnc1 | inactive
22 | CCOc1ccc2nc(C(=O)N3CCCC(C)C3)sc2c1 (stereo not given) | 2000 nM (active)

Row | Compound | Potency
23 | O=c1[nH]c2cccnc2n1-c1ccc([N+](=O)[O-])cc1 | inactive
24 | CCCCOC(=O)Nc1nnc(CC(=O)NCc2ccccc2)s1 | inactive
25 | CCOC(=O)C1CCCN(S(=O)(=O)c2ccc3c(c2)C(C)(C)C(=O)N3C)C1 (stereo not given) | inactive
26 | O=C(Nc1ccc2c(c1)OCCO2)c1ccoc1 | inactive
27 | O=C(COC(=O)c1ccccc1)c1ccc2c(c1)OCCO2 | 316 nM (active)
28 | O=C(CN1CCN(S(=O)(=O)c2ccc(Cl)s2)CC1)N1CCCCC1 | inactive
29 | Cc1ccc2cc3cc(C(=O)N4CCCCCC4)oc3nc2c1 | 1120 nM (active)
30 | CCC(C)N(C)C1CCN(C(=S)Nc2ccc(OC)cc2)CC1 (stereo not given) | inactive
31 | CC1CN(C(=S)SCC(=O)c2ccccc2)CC(C)O1 (stereo not given) | inactive
32 | COc1ccc2nc(NC(=O)[C@@H]3CCCN3C(=O)c3cccs3)sc2c1 | inactive
33 | Cc1cc(C(=O)Nc2ccc(C)c(S(=O)(=O)N3CCOCC3)c2)c2ccccc2n1 | inactive
34 | C=CCC(NC(=O)Cc1ccccc1)C(=O)NCCC (stereo not given) | inactive
35 | COc1cc(C(c2c(NC(=O)c3ccco3)sc(C)c2C)N2CCOCC2)cc(OC)c1OC (stereo not given) | inactive
36 | CC(=O)Nc1ccc(/C=C/C(=O)c2ccccc2)cc1 | 2510 nM (active)
37 | CC(NC(=O)COC(=O)c1ccc2c(c1)OCO2)c1ccccc1 (stereo not given) | inactive
38 | COc1ccc(/C=N/OCC(=O)N(Cc2ccccc2)c2ccccc2C(=O)O)cc1 | inactive
39 | O=C(COC(=O)Cn1[nH]c(=O)c2ccccc2c1=O)Nc1ncc(Cl)cc1Cl | inactive
40 | CN(C(=O)COc1ncnc2c1cnn2-c1ccccc1)C1CCCCC1 | inactive
41 | COc1ccccc1-n1ccnc1SCC(=O)NC(C)(C)C | inactive
42 | O=C(N/N=C/c1cccc(Br)c1)c1ccc(N2CCCC2=O)cc1 | inactive
43 | O=C(CSc1nnc(Nc2ccccc2F)s1)NC1CCCC1 | inactive
44 | O=C(Nc1cccc(NC(=O)c2ccccc2[N+](=O)[O-])c1)c1ccccc1Cl | inactive

Row | Compound | Potency
45 | Cn1c(=NC(=O)c2ccco2)sc2cccc(F)c21 | 2510 nM (active)
46 | O=C(COC(=O)c1c(Cl)cccc1Cl)Nc1cccc(S(=O)(=O)NC2=NCCCCC2)c1 | inactive
47 | CC[C@@H]1Cc2cc(O)ccc2C2=C1c1ccc(O)cc1C[C@H]2CC | inactive
48 | COc1ccccc1CNC(=O)COC(=O)c1sc(C)nc1C | inactive
49 | CN(C(=O)CN1C(=O)/C(=C/c2ccc(Cl)cc2)SC1=S)C1CCS(=O)(=O)C1 (stereo not given) | inactive
50 | Cc1ccnc(Nc2nc3ccccc3s2)n1 | 3550 nM (active)
51 | c1ccc(-n2ncc3c2ncn2c(C4CCCCC4)nnc32)cc1 | 3980 nM (active)
52 | Cc1ccc(OCCOc2cccc(/C=N/NC(N)=O)c2)cc1 | 2820 nM (active)
53 | C[C@H](NC(=O)c1[nH]cnc1C(=O)Nc1nccs1)c1ccccc1 | inactive
54 | CCc1cc(C(=O)Nc2nnc(C3CC3)s2)sc1C | inactive
55 | CC(C)n1ncc2c(C(=O)Nc3ccc(CC#N)cc3)cc(C3CC3)nc21 | inactive
56 | Cc1ccc(N/N=C2\COC(C)(C)CC2=O)cc1 | 2820 nM (active)
57 | CCc1ccccc1NC(=O)CN(C)C(=O)c1cc(C2CC2)nn1-c1ccccc1 | inactive
58 | O=C(c1ccccc1)N1CCN(C(=O)N2CCCCC2)CC1 | inactive
59 | COC(=O)CNS(=O)(=O)c1ccc(Cc2ccc(S(=O)(=O)NCC(=O)OC)cc2)cc1 | 631 nM (active)
60 | C=CCn1c(=O)c(C(=O)Nc2ncccc2O)c(O)c2ccccc21 | inactive
61 | COc1ccc(OC)c(S(=O)(=O)n2c([N+](=O)[O-])cnc2C)c1 | inactive
62 | COc1ccc(C(C)(C)C)cc1NC(=O)CCN1C(=O)C2CCCCC2C1=O (stereo not given) | inactive
63 | COc1ccc(C(=O)NNC(=O)c2cnccn2)cc1[N+](=O)[O-] | inactive
64 | COc1cc(CN2CCC(C(N)=O)CC2)ccc1OCc1ccccc1 | 3980 nM (active)
65 | O=C(COC(=O)c1ccc(N2CCCC2=O)cc1)c1ccc(OC(F)F)cc1 | inactive
66 | O=C(O[C@@H]1[C@H](Cc2ccccc2)NS(=O)(=O)[C@H]2C[C@@H]3C=C[C@]12O3)c1ccccc1Br | inactive

Row | Compound | Potency
67 | CC(=O)c1sc(N/N=C\c2ccc(C)cc2)nc1C | 3550 nM (active)
68 | Cc1c(NS(=O)(=O)c2cc(C(=O)NCCc3ccc(F)cc3)cc(Cl)c2Cl)c(=O)n(-c2ccccc2)n1C | inactive
69 | Cc1ccccc1NC(=O)C1CCN(C(=O)NC2CCCCC2)CC1 | inactive
70 | O=C(NC1=NCCS1)c1ccc(Cl)s1 | 2510 nM (active)
71 | O=C(OCc1ccc([N+](=O)[O-])cc1)c1ccccn1 | inactive
72 | O=C(COC(=O)c1ccccn1)NNC(=O)c1ccc([N+](=O)[O-])cc1 | inactive
73 | COc1ccc(C(=O)NCc2ccc(Cl)cc2)cc1S(=O)(=O)N1CCCC1 | inactive
74 | Cn1nc(-c2ccccc2)c2cc([N+](=O)[O-])ccc21 | inactive
75 | CCOc1ncccc1C(=O)OCC(=O)N1c2ccccc2CC1C (stereo not given) | inactive
76 | CC(OC(=O)CN1C(=O)c2ccccc2C1=O)C(=O)c1ccccc1 (stereo not given) | inactive
77 | COc1ccc(-c2cc(C(=O)NCCCN3CCCC3=O)c3ccccc3n2)cc1OC | inactive
78 | COc1ccc(C(=O)O/N=C(\N)c2ccccn2)cc1[N+](=O)[O-] | 2510 nM (active)
79 | Cc1ccnc(NC(=O)c2ccc(NC(=O)c3ccco3)cc2)c1 | 3980 nM (active)
80 | O=C(NCc1ccccc1CN1CCCC1)C1CCN(S(=O)(=O)c2ccc(Cl)cc2)CC1 | inactive
81 | O=C(Nc1ccccc1Cl)O/N=C(/c1ccccc1)c1ccccn1 | inactive
82 | CN(CCOc1ccccc1)C(=O)c1cc(COc2c(F)cccc2F)on1 | inactive
83 | C=CCC1(CC=C)CCCN1C(=O)c1cc(COc2ccc(-n3cncn3)cc2)on1 | inactive
84 | Nc1ccn(C2CC(O)C(CO)O2)c(=O)n1 (stereo not given) | inactive
85 | Cc1cc(C)cc(NS(=O)(=O)c2ccc(F)cc2)c1 | inactive
86 | COc1ccc(C)cc1NC(=O)CN1c2cccc3cccc(c23)S1(=O)=O | inactive
87 | CS(=O)(=O)N1CCN(c2cccc(Cl)n2)CC1 | inactive
88 | COc1ccc(/C(O)=C2/C(=O)C(=O)N(c3nc(C)c(C)s3)C2c2ccco2)cc1 (stereo not given) | inactive

Row | Compound | Potency
89 | O=C(O)c1ccc(N=NN2CCOCC2)cc1 | inactive
90 | CCCCn1nc(C(=O)Nc2cccc(C(=O)NC3CC3)c2)c2ccccc2c1=O | inactive
91 | O=C(CSc1nc2ccccc2[nH]1)Nc1nc(-c2ccccc2)c(-c2ccccc2)o1 | inactive
92 | COc1ccc(C2=NN(C(=O)CSc3nnnn3C)C(c3ccco3)C2)cc1 (stereo not given) | inactive
93 | Cc1ccc(Nc2nc(N)nc(CSc3nnc(C)s3)n2)cc1 | 2510 nM (active)
94 | CCOc1ccc(C(=O)NC2CCN(CC(=O)NCc3cccs3)CC2)cc1 | inactive
95 | CCOC(=O)C1CCN(C(=O)c2cccc(S(=O)(=O)N(CC)c3ccccc3)c2)CC1 | inactive
96 | COc1cc2ccccc2cc1C(=O)Nc1ccncc1 | inactive
97 | CCc1ccc(OCC(=O)OC(C)C(=O)NC2CC2)cc1 (stereo not given) | inactive
98 | CN(C)C(=O)COC(=O)c1cccc(S(=O)(=O)N2CC3(C)CC2CC(C)(C)C3)c1 (stereo not given) | inactive
99 | COc1ccc(OC)c(S(=O)(=O)Nc2c(C)nn(C)c2C)c1 | inactive
100 | O=c1ccc(S(=O)(=O)N2CCCC2)cn1Cc1nc(-c2ccccc2)no1 | inactive
101 | Cc1ccc(NS(=O)(=O)c2ccc3c(c2)CC(=O)N3)cc1Cl | inactive
102 | CCC[C@H]1CCCC/C=C\CCCC(=O)OCCN1C(=O)OC(C)(C)C | inactive
103 | N#Cc1ccc(CN2CCN(CC(=O)Nc3ccccc3C(=O)NC3CC3)CC2)cc1 | inactive
104 | COC(=O)[C@]1(C)CCC[C@@]2(C)C3CC[C@]4(OC(C)=O)C[C@@]3(CCC21)CC4=NO (stereo not given in full) | inactive
105 | Cc1ccc2nc(-c3ccc(Br)cc3)cn2c1 | 398 nM (active)
106 | Cc1cccc(C(=O)c2cccc(C)c2)c1 | inactive
107 | COc1ccc(Cl)cc1NC(=O)CN(C)CC(=O)Nc1ccc2c(c1)OCO2 | inactive
108 | Cc1c(C=O)n(C)n(-c2ccccc2)c1=O | inactive
109 | O=C(NCc1cccnc1)c1nc(-c2cccs2)no1 | inactive
110 | O=C(Nc1ccc2c(c1)OCO2)C1CC1(Cl)Cl (stereo not given) | inactive
